# The sample as a whole holds a higher share of hits than the screen did.
# Mtb RmlCD inh = M. tuberculosis RmlC/RmlD coupled enzyme inhibitors, primary screen, biochemical, compound mixtures, 384-well, from 1536-well plates. actives 0.03% (n = 160,000). inhibition, % at 3.6 µM. dTDP-4-dehydrorhamnose reductase (Mycobacterium tuberculosis (strain ATCC 25618 / H37Rv)) …. RmlC+RmlD coupled enzyme assay, percent inhibition; primary screen in compound mixtures; in the data active = inhibition mostly above about 34%, no sharp cut-off
# Target sequence (P9WH09 whole entry, looked up): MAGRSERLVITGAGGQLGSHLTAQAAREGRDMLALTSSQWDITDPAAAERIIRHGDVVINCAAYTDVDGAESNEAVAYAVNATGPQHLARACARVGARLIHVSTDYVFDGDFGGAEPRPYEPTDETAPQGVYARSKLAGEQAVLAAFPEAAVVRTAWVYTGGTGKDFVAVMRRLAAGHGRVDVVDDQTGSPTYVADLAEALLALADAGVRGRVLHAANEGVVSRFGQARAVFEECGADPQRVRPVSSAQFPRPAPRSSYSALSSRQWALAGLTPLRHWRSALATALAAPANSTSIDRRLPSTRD
# Target sequence (P9WH11 whole entry, looked up): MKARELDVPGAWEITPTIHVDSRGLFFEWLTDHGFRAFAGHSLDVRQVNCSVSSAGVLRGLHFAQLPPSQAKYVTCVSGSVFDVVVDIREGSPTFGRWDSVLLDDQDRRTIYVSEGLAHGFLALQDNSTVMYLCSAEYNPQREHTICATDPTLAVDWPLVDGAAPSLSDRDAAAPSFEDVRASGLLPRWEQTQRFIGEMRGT
# YopH PTP inh = YopH tyrosine phosphatase inhibitors, primary screen, biochemical, fluorescence Ex485/Em525. YopH tyrosine phosphatase [Yersinia enterocolitica]. actives 0.16% (n = 140,000). inhibition, % (no concentration beside the values). AID 898, 2007; in the data active = inhibition above about 50%
# Hits are given with their value; . = inactive; / = not tested or not shown.
SMILES,Mtb RmlCD inh,YopH PTP inh
O=C1C(Nc2cccc(O)c2)=C(N2CCCCC2)C(=O)c2ccccc21,.,81
Cc1cc(C)c2c(N)c(C(=O)N/N=C/c3cccs3)sc2n1,55,/
Cc1cc(=O)oc2ccc(OC(=O)CC(C)C)cc12,.,/
CN(C1=C(N2CCCCC2)C(=O)c2ccccc2C1=O)c1ccccc1,/,.
Cc1ccc(C)c(-n2c3nc(=O)n(C)c(=O)c-3cc3ccccc32)c1,.,/
O=C(O)c1cccc(NC2=C(Cl)C(=O)c3ccccc3C2=O)c1,.,/
CCOC(=O)N1CCN(C(=O)COc2cc(=O)n(CC)c3ccccc23)CC1,/,.
CCOC(=O)Oc1ccc2oc(=O)cc(C)c2c1,.,67
CCOC(=O)COc1cc(=O)n(CC)c2ccccc12,.,52
CCC(CO)NC(=O)C1C=C2c3cccc4[nH]cc(c34)CC2N(C)C1 (stereo unspecified),.,/
CCOC(=O)c1c(C)oc2c1c(C=NCC1CCCO1)c(O)c1ccccc12 (stereo unspecified),.,.
CCCCn1c(N)c(NCCC(C)C)c(=O)[nH]c1=O,.,52
CCOC(=O)c1c(C)oc2c1c(C=NCc1ccccn1)c(O)c1ccccc12,.,57
Cc1ccc(NC2=C(N3CCCCC3)C(=O)c3ccccc3C2=O)cc1,/,76
O=C(CSc1ncn[nH]1)c1ccc2c(c1)OCCO2,.,.
CS(=O)(=O)n1nc(-c2ccc(Cl)cc2)nc1N,.,/
Cc1nn2cc(-c3ccc(Cl)cc3)cnc2c1Cl,.,/
Cc1oc2c(CN3CCOCC3)c(O)ccc2c(=O)c1-c1ccccc1,66,.
COC1=C(Nc2ccc(C)cc2)C(=O)c2ccccc2C1=O,.,.
Cc1cccc(NC2=NCC(=O)N2Cc2cccs2)c1,.,/
CCCCNc1cc(NC(C)=O)cc2cc(OC)c(OC)cc12,.,80
Cc1ccc(NC2=C(Cl)C(=O)c3ccccc3C2=O)cc1,.,.
CC(=O)[C@@H]1[C@@H](C(=O)c2ccc(C)cc2)[C@]2(C(=O)Nc3ccccc32)[C@H]2C=Cc3cc(F)ccc3N12,.,.
N#CC(C#N)=C1NC2(CCCCC2)Cc2ccccc21,.,/
COC(=O)c1nc(-c2ccc3c(n2)C(=O)C(N)=C(OC)C3=O)c(N)c(-c2ccc(OC)c(OC)c2O)c1C,.,/
SMILES,Mtb RmlCD inh,YopH PTP inh
COC(=O)c1ccc(NC(=S)N2CCN(Cc3ccccc3OC)CC2)cc1,.,/
Cc1ccc(-c2cc(C(=O)Nc3cc(C)ccc3C)[nH]n2)c(O)c1,/,.
COc1ccc(OC)c(NC(=O)c2cc(-c3ccc(C)cc3O)n[nH]2)c1,.,92
CN=c1scc(-c2ccc(F)cc2)n1/N=C/c1ccc(O)c(O)c1,.,/
N#C/C(=C\c1ccc(Cl)cc1)C(=O)Nc1cccnc1,.,/
CCc1nc(SCC(=O)O)c(C#N)cc1C,.,.
CC(C(=O)Nc1cccnc1)n1cc([N+](=O)[O-])cn1 (stereo unspecified),.,/
CCOc1cc(C(=S)N2CCOCC2)ccc1OC,/,.
CC1=CC(=C(C#N)c2nc3ccccc3s2)C=C(C)N1c1ccc(F)cc1,.,65
O=C(O)c1ccc(NC2=C(N3CCOCC3)C(=O)c3ccccc3C2=O)cc1,.,76
CCN(CCNCC(O)COCc1ccc(Cl)cc1)c1cccc(C)c1 (stereo unspecified),.,/
Cn1c(COc2ccccc2)nnc1SCc1nc2ccccc2[nH]1,.,71
O=C1CCC(=O)N1CC(=O)N1c2ccccc2Sc2ccccc21,.,54
CCOC(=O)/C(N=Nc1ccc(F)cc1)=C(/O)c1ccc([N+](=O)[O-])cc1,.,62
O=C(c1ccc(F)cc1)[C@@H]1[C@@H](C(=O)c2ccccc2)[C@@]2(C(=O)Nc3ccccc32)[C@H]2c3ccccc3C=CN12,.,83
O=C(CCC(=O)Nc1ccc(Cl)cc1Cl)N/N=C/c1ccc([N+](=O)[O-])o1,.,/
COC1=C(Nc2ccc(OC)cc2)C(=O)c2ccccc2C1=O,.,.
CCOC(=O)C1(CC2CC2)CCN(S(=O)(=O)C[C@]23CC[C@H](CC2=O)C3(C)C)CC1,.,/
COc1ccc(-c2cc3nc4n(c(=O)c3s2)CCCCC4)cc1,.,/
COc1ccccc1NC1=C(N2CCCCC2)C(=O)c2ccccc2C1=O,/,90
COc1cc(/C=N/NC(N)=O)ccc1OCC(=O)Nc1cc(C)c(C)cc1Br,.,/
c1ccc(-c2ccc(C3CCCN3)cc2)cc1 (stereo unspecified),.,/
CCn1c(COc2ccc(C)cc2)nnc1SCc1nc2ccccc2[nH]1,.,.
CCOC(=O)CNC(=O)Cn1c(C)cc2ccccc2c1=O,.,.
Cc1nc2c(=O)n(C)c(=O)nc-2n(C)n1,/,101
SMILES,Mtb RmlCD inh,YopH PTP inh
N#Cc1ccc(C(=O)CSc2n[nH]c(=O)n2-c2cccnc2)cc1,.,/
CCCCOC(=O)C1=C(C)NC2(O)c3ccccc3C(=O)C12O (stereo unspecified),.,67
COc1cccc(-c2nc3ccccc3s2)c1O,.,/
COc1ccc(/C=N/NC(=O)c2sc3nc(C)cc(C)c3c2N)cc1,.,/
CC[C@@H](CO)NC(=O)[C@@H]1C=C2c3cccc4c3c(cn4C)C[C@H]2N(C)C1,/,64
CC[n+]1ccc(C(=O)NCc2ccccc2)cc1,.,/
CN(C(=O)CC1C(=O)NCCN1CC1CCCCC1)C1CCOCC1 (stereo unspecified),.,/
O=C(CSc1ncn[nH]1)c1ccc2c(c1)OCO2,.,57
CC(=O)c1ccc(NC2=C(N3CCOCC3)C(=O)c3ccccc3C2=O)cc1,.,99
CC(=O)N(C1=C(N2CCOCC2)C(=O)c2ccccc2C1=O)c1ccc(C(=O)O)cc1,.,/
Cc1ccc(NC2=C(N3CCOCC3)C(=O)c3ccccc3C2=O)cc1,.,89

# Source: PubChem (several laboratories)
